Compounds with a hit are over-represented: about 19% of the library has one in this group of screens.
KB-3-1 tox – kills parental KB-3-1 adenocarcinoma cells; KB-3-1 viability, CellTiter-Glo ATP luminescence, 72 h; Potency, µM (series often up to 46.1 µM), usual class: cytotoxic; 1.4% of 400,000 active; AID 1347075; further: nearly all actives have a fitted effect of over 60% in size
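KB-3-1 parental drug-naive adenocarcinoma cells in DMEM/10% FBS, incubated 72 h at 37 C with pin-transferred compounds across a concentration series. Viability by CellTiter-Glo luminescence; concentration-response curves fitted after normalization.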
KB-V1 MDR tox – KB-V1 MDR subline cytotoxicity | KB-V1 MDR cells viability, CellTiter-Glo, 72 h | Potency, µM (doses to about 46.1 µM), most hits filed as cytotoxic | 3.4% of 400,000 active | AID 1347076; further: nearly all actives have a fitted effect of over 60% in size
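Potencies derive from concentration-effect curves fitted to normalized luminescence (CellTiter-Glo) of KB-V1 cells treated for 72 h at 37 degrees C in phenol-red-free DMEM containing 10% FBS.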
DT40 TDP1 CPT – DT40-hTDP1 cell growth loss with CPT | chicken DT40 Tdp1-/-;hTDP1 cells + 20 nM CPT, ATP luminescence, 48 h | Potency, µM (top dose mostly 46.2 µM), usual class: inhibitors | 12% of 420,000 active; further: nearly all actives have a fitted effect of over 55% in size
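Chicken DT40 Tdp1-/- cells stably complemented with human TDP1 were seeded at 400 cells/well in medium containing 20 nM camptothecin, exposed to pin-transferred compounds, and grown at 37 °C for at least 48 hr. Viability was read as ATP luminescence.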
DT40 TDP1 no CPT – qHTS for Inhibitors of human tyrosyl-DNA phosphodiesterase 1 (TDP1): qHTS in cells in absence of CPT | DT40 Tdp1-/- hTDP1 cells, no CPT, ATP luminescence, 48 h | Potency, µM (series often up to 46.2 µM), usual class: inhibitors | AID 686978, 2013 | 15% of 420,000 active; further: nearly all actives have a fitted effect of over 55% in size
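DT40 Tdp1-/-;hTDP1 cells, no CPT (DMSO vehicle only), 400 cells/well; compounds pin-transferred; ≥48 hr, 37 °C; CellTiter-Glo 30 min RT dark, luminescence read.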
HT1080 IDH1KD tx – toxicity to HT-1080 IDH1 knockdown cells (counter line); HT-1080 IDH1 knockdown viability, ATP luminescence, 48 h; 2% of 360,000 active; Potency, µM (doses to about 46.1 µM), actives largely listed as cytotoxic
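% activity derives from luminescence (CellTiter-Glo), normalised to DMSO and no-cell wells. HT-1080-IDH1KD cells, 750/well, had 48 h compound exposure at 37 °C.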
HT1080-NT tox – kills 2HG-producing HT-1080-NT fibrosarcoma cells; HT-1080-NT fibrosarcoma viability, CellTiter-Glo ATP luminescence, 48 h; Potency, µM (highest dose often 46.1 µM), actives largely listed as cytotoxic; 1.6% of 360,000 active;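 further: NT is the 2HG producing partner of a matched IDH1 knockdown line; nearly all actives have a fitted effect of over 55% in size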
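750 cells/well, RPMI + 5% FBS; 2 h settle, compound pin-transfer, 48 h at 37 degrees C. CellTiter-Glo 10 min RT, luminescence. Normalized to DMSO and media-only wells.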
Hits are given with their value; i = inactive; ? = inconclusive; nt = not tested or not shown; ! = not active in a repeat; [ ] = another dose, or the depositor's remark. The call rests on the fitted dose curve; in most records, active means well fitted curve in the direction sought with a large enough effect; inconclusive means small, poorly fitted or top-dose-only effect, or another doubt; inactive means no such curve, though single readings can be large; an effect the other way counts as inactive or inconclusive.

SMILES	KB-3-1 tox	KB-V1 MDR tox	DT40 TDP1 CPT	DT40 TDP1 no CPT	HT1080 IDH1KD tx	HT1080-NT tox
C=CCn1c(O)c(C(C)=NCCN2CCN(C(=S)NC)CC2)c(=O)[nH]c1=O	i	i	i	i	i	i
COc1ccccc1CCNC1CCC(C)CC1 (stereo unspecified)	i	i	i	?	i	i
C#CCN(C)C(C)Cc1ccccc1 (stereo unspecified)	?	i	?	3.7µM	i	i
O=C(NCc1ccc2c(c1)CCN2C(=O)c1ccccc1)Nc1cccc(C(F)(F)F)c1	nt	nt	15µM	?	nt	nt
CCc1cc(-c2nnn(CCC3COCCO3)c2CC)cc(CC)c1-c1cn(Cc2ccc3ccccc3c2)nn1 (stereo unspecified)	?	5.8µM	20.6µM	8.2µM	i	i
COc1cccc(CNC(=O)c2cc3c(-c4ccccc4F)nn(C)c3s2)c1	?	?	?	16µM	nt	nt
N#CC1C(C#N)C2CCC1C1C2N1c1ccccc1 (stereo unspecified)	i	i	i	i	i	i
CC(=NC(C)c1ccccc1)c1c(O)[nH]c(=O)[nH]c1=O (stereo unspecified)	i	i	?	i	i	i[9.24 µM]
CCOC(=O)c1cc2c(cn1)[C@@H](CCO)NC2	?	i	i	i	i	i
Cc1cccc(CN2CCCC(C(=O)c3ccc4c(c3)OCO4)C2)n1 (stereo unspecified)	i	i	i	i	i	i
O=C1NC(=O)N(c2ccc(Cl)cc2)C(=O)/C1=C/c1coc2ccc(O)cc2c1=O	i	i	15µM	15µM	i	i
CCc1ccc(-n2c(=O)c3sc4ccccc4c3n(CC(=O)NC3CCCC3)c2=O)cc1	i	i	?	?	nt	nt
C(=N\NC1=NCCCCC1)/c1c[nH]c2ccccc12	i	i	?	?	i	i
CCCOC(=O)C1=C(C)CS[C@@H]2[C@H](NC(=O)COc3ccccc3)C(=O)N12	i	i	20µM	?	nt	nt
CCN1C(=O)c2ccccc2Sc2ccc(NC(=O)Cc3ccc(OC)c(OC)c3)cc21	i	?	?	?	nt	nt
O=C(CCl)Nc1sccc1C(=O)c1ccccc1	i	?	15µM	?	?	10µM
CC(Cc1ccccc1)N(C)CC1C(=O)C2CCC1C2 (stereo unspecified)	i	i	?	i	i	i
CC(=O)c1ccc2c(c1)C1C(Cl)C(Sc3ccccc3[N+](=O)[O-])CC1C(C(=O)O)N2 (stereo unspecified)	i	10µM	?	?	i	i
CC(C)c1ccc(NC(=O)CN2C(=O)CN=C(c3ccccc3)c3ccccc32)cc1	i	i	i	?	nt	nt
CC1CC[C@@]2(OC1)O[C@@H]1[C@@H](O)[C@H]3C4CC[C@H]5C[C@@H](O[C@@H]6O[C@H](CO)[C@H](O[C@@H]7O[C@H](CO)[C@@H](O)[C@H](O[C@@H]8OC[C@@H](O)[C@H](O)[C@H]8O)[C@H]7O[C@@H]7O[C@H](CO)[C@@H](O)[C@H](O[C@@H]8O[C@H](CO)[C@@H](O)[C@H](O)[C@H]8O)[C@H]7O)[C@H](O)[C@H]6O)[C@H](O)C[C@]5(C)C4CC[C@]3(C)[C@H]1[C@@H]2C (stereo partly specified)	nt	nt	5.3µM	6.7µM	nt	nt
Cc1ccc(N/N=C/c2c(O)n(-c3ccccc3)c(=O)[nH]c2=O)cc1	i	i	?	?	2.9µM	?
CCn1cc(C(=O)NCCc2ccc(Cl)cc2)c(=O)c2cc(S(=O)(=O)N(C)C3CCCCC3)ccc21	i	i	?	?	nt	nt
CC(C)[C@@]1(NC(=O)[C@@H]2C[C@@H]3c4cccc5[nH]cc(c45)C[C@H]3N(C)C2)O[C@@]2(O)[C@@H]3CCCN3C(=O)[C@H](Cc3ccccc3)N2C1=O	i	i	27µM!	19µM!	i	i
COC(=O)C1=C(c2cccc(C#N)c2)C[C@@H]2CC[C@H]1N2C(=O)NC1Cc2ccccc2C1	i	i	i	i	i	i
COc1ccc(-[n+]2c(-c3ccccc3)cc(-c3ccccc3)cc2-c2ccccc2)cc1	7.31µM	i	0.411µM	0.259µM	7.31µM	8.2µM
COc1ccc(-c2cc(C3CCN(c4cc(Cl)nc(N)n4)CC3)[nH]n2)cc1	?	i	23µM	23µM	?	?
Cc1c(C(=O)N2CCC3(CC2)OCCO3)oc2ccccc12	i	?	i	i	i	i
CCOc1ccc(-c2nc(CSCC(=O)NCCc3ccc(OCC)c(OCC)c3)c(C)o2)cc1	i	?	15µM	16µM	nt	nt
COc1nc(NC2CCCCC2)nc(NC(C)(C)C)n1	?	i	?	12µM	i	i
